Screens from PubChem.
The list is not random: actives were taken first. Their share in the collection is about 9.5%.
NS1 function inh: inhibitors of influenza NS1 protein function; AID 2326; actives 0.4% (n = 270,000); Potency, µM (titrated, usually from 46.1 µM); further: actives are rising curves; nearly all actives have a fitted effect of over 50% in size
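Compounds were scored for reversing the slow growth caused by influenza A NS1 in S. cerevisiae, measured by optical density at 600 nm. Assay medium contained 2% galactose at pH 6.0; NS1-free yeast of the same strain were the positive control.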
SARS PLpro yeast: inhibitors of SARS-CoV papain-like protease in yeast; S. cerevisiae expressing SARS-CoV PLpro, growth rescue; Potency, µM (series often up to 32.9 µM), hits mostly activators; actives 0.19% (n = 330,000); AID 485353; further: nearly all actives have a fitted effect of over 55% in size
Pf growth 96h: inhibits malaria parasite growth, 96 h. AID 504834. actives 6.9% (n = 320,000). Potency, µM (titrated, usually from 28.7 µM), usual class: inhibitors. P. falciparum luciferase reporter growth, 96 h; active means well fitted inhibition curve with a large enough effect; inconclusive means small, poorly fitted or top-dose-only effect, or another doubt; inactive means no such curve, though single readings can be large or run the other way
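Cell-based qHTS: luciferase-tagged P. falciparum in erythrocytes (2% hematocrit, 0.05% parasitemia final) incubated with compounds for 96 hours, 37 C, 5% CO2; luciferase detection reagent then added and luminescence measured.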
Pf growth 48h: inhibits P. falciparum growth in the first generation, 48 h | P. falciparum luciferase growth in erythrocytes, 48 h | Potency, µM (titrated, usually from 28.7 µM), hits mostly inhibitors | actives 5.9% (n = 310,000); active means well fitted inhibition curve with a large enough effect; inconclusive means small, poorly fitted or top-dose-only effect, or another doubt; inactive means no such curve, though single readings can be large or run the other way
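A one-generation exposure of luciferase-tagged malaria parasites in RPMI 1640/Albumax erythrocyte culture, 37 C and 5% CO2. Inhibition is inferred from decreased luminescence after adding detection reagent.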
RE007 growth inh: less growth of the S. pombe RE007 Vpr strain; S. pombe RE007 Vpr strain, BacTiter-Glo ATP luminescence, 24 h; Potency, µM (doses to about 92.2 µM), actives largely listed as inhibitors; actives 0.21% (n = 360,000); AID 651644; active means well fitted falling curve with a large enough effect; inconclusive means small, poorly fitted or top-dose-only effect; inactive means no such curve, though single readings can be large or run the other way; further: nearly all actives have a fitted effect of over 50% in size
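Fission yeast RE007 carrying one integrated HIV-1 vpr copy, seeded at OD 0.01 in PMG+AL medium with 23 nL pinned compound. Grown 24 h at 30 degrees; viability read by BacTiter-Glo luminescence after 5 min.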
A number is an active result; ! = not confirmed by another sample; [ ] = dose if it differs, or a comment. Unless noted, the call rests on the fitted dose curve.

Screening Cc1cccc(Cl)c1OCCCN1CCOCC1 returned NS1 function inh inactive, SARS PLpro yeast inactive, Pf growth 96h 3.7µM, Pf growth 48h inactive and RE007 growth inh inactive.
N#CCCNc1c(Cl)cc(Cl)cc1C(=O)O was read as NS1 function inh inactive, SARS PLpro yeast inactive, Pf growth 96h inactive, Pf growth 48h inactive and RE007 growth inh inactive.
Oc1ccc2c3c1O[C@H]1c4oc5ccccc5c4C[C@@]4(O)[C@@H](C2)N(CC2CC2)CC[C@]314 was read as NS1 function inh inactive, SARS PLpro yeast inactive, Pf growth 96h 4.65µM, Pf growth 48h inconclusive and RE007 growth inh inactive.
For CC(=O)N1CCN(C(=O)c2ccc(Cl)c(S(=O)(=O)N3CCCCCC3)c2)CC1 the results were SARS PLpro yeast inactive, Pf growth 96h inactive, Pf growth 48h inconclusive and RE007 growth inh inactive.
`Cc1ccc(-c2csc3ncnc(N4CCN(C(=O)c5ccccc5)CC4)c23)cc1` gave NS1 function inh inactive, SARS PLpro yeast inactive, Pf growth 48h 8.3µM and RE007 growth inh inactive.
For CN(C)C(=O)C1Cc2ccccc2CN1S(=O)(=O)c1ccc(F)cc1 (stereo unspecified) the results were NS1 function inh inactive, SARS PLpro yeast inactive, Pf growth 96h 4.1µM, Pf growth 48h inactive and RE007 growth inh inactive.
For COc1cccc(N2CCN(c3ncnc4c3[nH]c3ccccc34)CC2C)c1 (stereo unspecified) the results were NS1 function inh inactive, SARS PLpro yeast inactive, Pf growth 96h inconclusive and Pf growth 48h 8.28µM.
O=C(O)/C=C\C(=O)Nc1ccccc1C#Cc1ccc(Br)cc1 was read as NS1 function inh inactive, SARS PLpro yeast inactive, Pf growth 96h inactive, Pf growth 48h inactive and RE007 growth inh 45µM.
For CC(NC(=O)c1noc2c1CCCC2)c1ccccc1 (stereo unspecified) the results were NS1 function inh inactive, SARS PLpro yeast inactive, Pf growth 96h inconclusive, Pf growth 48h inactive and RE007 growth inh 35.5µM.
Screening Cc1cc(O)c(C(C)C)cc1NC(=O)Nc1cccc2ccccc12 returned NS1 function inh inactive, SARS PLpro yeast inactive, Pf growth 96h inconclusive, Pf growth 48h 10.4µM and RE007 growth inh inconclusive.
CC(C)(C)c1ccc(C(=O)Cn2nc(C(=O)O)c3ccccc3c2=O)cc1 was read as NS1 function inh inactive, SARS PLpro yeast inactive, Pf growth 96h inactive, Pf growth 48h inactive and RE007 growth inh inactive.
For O=C1[C@H]2[C@@H](c3ccc(F)cc3)N3C(=O)N(c4cccc(Cl)c4)C(=O)[C@@]3(Cc3ccccc3)[C@H]2C(=O)N1C1CCCCC1 the results were SARS PLpro yeast inactive, Pf growth 96h 12µM, Pf growth 48h 2.6µM and RE007 growth inh inactive.
`COC(=O)c1[nH]c2ccc(C)cc2c1NC(=O)CCN1CCN(Cc2ccc3c(c2)OCO3)CC1` gave NS1 function inh inactive, SARS PLpro yeast inactive, Pf growth 96h 8.3µM, Pf growth 48h inconclusive and RE007 growth inh inactive.
O=C(COc1ccc(C(=O)c2ccccc2)cc1)Nc1cccnc1 was read as NS1 function inh inactive, SARS PLpro yeast inactive, Pf growth 96h inconclusive, Pf growth 48h inactive and RE007 growth inh inactive.
For C(=C\c1ccccc1)/C=N/Nc1nc2ccccc2s1 the results were NS1 function inh inactive, SARS PLpro yeast inactive, Pf growth 96h inactive, Pf growth 48h inactive and RE007 growth inh inactive.
`CNNCc1ccc(C(=O)NC(C)C)cc1` gave Pf growth 96h inconclusive, Pf growth 48h inactive and RE007 growth inh inactive[18.4 µM].
`CCOC(=O)N1CCC(=C2c3ccc(Cl)cc3CCc3cccnc32)CC1` gave NS1 function inh inactive, SARS PLpro yeast inactive, Pf growth 96h 10µM!, Pf growth 48h 12µM and RE007 growth inh inactive.
For FC(F)(F)c1cccc(C2NCc3ccccc3-n3cccc32)c1 (stereo unspecified) the results were NS1 function inh inactive, SARS PLpro yeast inactive, Pf growth 96h 4.65µM, Pf growth 48h inactive and RE007 growth inh inactive.
Screening CCN(CC(=O)Nc1ccc(C)c(F)c1)CC(=O)NC(C)(C)C returned SARS PLpro yeast inactive, Pf growth 96h inactive, Pf growth 48h inactive and RE007 growth inh inactive.
Screening CC1(C(O)(C#CC[N+]2(C)CCCCC2)c2ccccc2)CCCC1 (stereo unspecified) returned NS1 function inh inactive, SARS PLpro yeast inactive, Pf growth 96h inactive, Pf growth 48h inconclusive and RE007 growth inh inactive.
CCOC(=O)C1=NNC(C(=O)c2ccc(Cl)cc2)C1c1ccccc1 (stereo unspecified) was read as NS1 function inh inactive, SARS PLpro yeast inactive, Pf growth 96h inactive, Pf growth 48h inactive and RE007 growth inh inactive.
Screening COc1ccc(C(=O)C[n+]2cc(-c3ccc(OC)cc3)n3c2CCCC3)cc1 returned SARS PLpro yeast inactive, Pf growth 96h 1.5µM, Pf growth 48h 1.2µM and RE007 growth inh inactive.
For Cc1c(N=C/C=C2/N(C)c3ccccc3C2(C)C)c(=O)n(-c2ccccc2)n1C the results were NS1 function inh inactive, SARS PLpro yeast inactive, Pf growth 96h inactive, Pf growth 48h inactive and RE007 growth inh inconclusive.
`NC(=O)CSc1nnc(-c2cc(-c3ccc(Cl)cc3)nc3ccccc23)o1` gave NS1 function inh inactive, SARS PLpro yeast inactive, Pf growth 96h inactive[5.75 µM], Pf growth 48h inactive and RE007 growth inh inactive.
`COc1cccc(NC(=O)c2ccc(NS(=O)(=O)c3cccs3)cc2)c1` gave SARS PLpro yeast inactive, Pf growth 96h inactive, Pf growth 48h inactive and RE007 growth inh inactive.
Screening Fc1ccc(CNc2ncnc3cc(Cl)ccc23)cc1 returned NS1 function inh inactive, SARS PLpro yeast inactive, Pf growth 96h inconclusive, Pf growth 48h inconclusive and RE007 growth inh inactive.
O=C(NCc1nc2ccccc2[nH]1)c1ccc(Cl)c(S(=O)(=O)N2CCCC2)c1 was read as NS1 function inh inconclusive, SARS PLpro yeast inactive, Pf growth 96h inactive, Pf growth 48h 10µM and RE007 growth inh inactive.
COC(=O)c1[nH]c2c(c1C)C(=O)CC(c1ccc(OC)cc1)C2 (stereo unspecified) was read as NS1 function inh inactive, SARS PLpro yeast inactive, Pf growth 96h inactive and RE007 growth inh inactive.
For COc1ccc(C(CNC(=O)c2oc3ccc(OC)cc3c2C)N2CCCC2)cc1 (stereo unspecified) the results were SARS PLpro yeast inactive, Pf growth 96h 9.3µM, Pf growth 48h 8.3µM and RE007 growth inh inactive.
Screening CCCc1cc(=O)oc2cc(C)cc(OC(C)C(=O)NCC(O)c3ccccc3)c12 (stereo unspecified) returned NS1 function inh inactive, SARS PLpro yeast inactive, Pf growth 96h inconclusive, Pf growth 48h 0.465µM and RE007 growth inh inactive.
Screening O=S(=O)(c1cccc(S(=O)(=O)N2CCOCC2)c1)N1CCCCCC1 returned NS1 function inh inactive, SARS PLpro yeast inactive, Pf growth 96h inconclusive, Pf growth 48h inactive and RE007 growth inh inactive.
Screening CCOc1cccc(-c2c(C(=O)N/N=C(\C)c3ccncc3)nnn2-c2nonc2N)c1 returned NS1 function inh inactive, SARS PLpro yeast inactive, Pf growth 96h inconclusive, Pf growth 48h inactive and RE007 growth inh inactive.
O=CN1CCN(C(C(=O)NC2CCCCC2)c2cc3c(cc2[N+](=O)[O-])OCO3)CC1 (stereo unspecified) was read as SARS PLpro yeast inactive, Pf growth 96h inactive[1.15 µM], Pf growth 48h inactive and RE007 growth inh inactive.
O=C(Cn1nc(Cl)nc1Cl)c1ccc([N+](=O)[O-])cc1 was read as NS1 function inh inactive, SARS PLpro yeast inactive, Pf growth 96h 2.9µM, Pf growth 48h 13µM and RE007 growth inh inactive.
`CCN(Cc1nc2ccccc2c(=O)[nH]1)C(=O)C1CC(=O)N(c2cccc3ccccc23)C1` (stereo unspecified) gave SARS PLpro yeast inactive, Pf growth 96h inconclusive, Pf growth 48h 10µM and RE007 growth inh inactive.
